pPAFAH FP inh = inhibitors of human plasma PAF acetylhydrolase (pPAFAH); AID 463082; inhibition, % at 3.39 µM; recombinant pPAFAH, FP-rhodamine probe fluorescence polarization; Q13093; actives 1.5% (n = 330,000);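 active = inhibition above the mean inhibition across the screen plus 3 SD, cut at about 25% in these data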;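 note: inhibitors block binding of the rhodamine activity-based probe so polarization drops; 0% = enzyme with DMSO and 100% = wells lacking pPAFAH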
Target sequence (Q13093 whole entry, looked up): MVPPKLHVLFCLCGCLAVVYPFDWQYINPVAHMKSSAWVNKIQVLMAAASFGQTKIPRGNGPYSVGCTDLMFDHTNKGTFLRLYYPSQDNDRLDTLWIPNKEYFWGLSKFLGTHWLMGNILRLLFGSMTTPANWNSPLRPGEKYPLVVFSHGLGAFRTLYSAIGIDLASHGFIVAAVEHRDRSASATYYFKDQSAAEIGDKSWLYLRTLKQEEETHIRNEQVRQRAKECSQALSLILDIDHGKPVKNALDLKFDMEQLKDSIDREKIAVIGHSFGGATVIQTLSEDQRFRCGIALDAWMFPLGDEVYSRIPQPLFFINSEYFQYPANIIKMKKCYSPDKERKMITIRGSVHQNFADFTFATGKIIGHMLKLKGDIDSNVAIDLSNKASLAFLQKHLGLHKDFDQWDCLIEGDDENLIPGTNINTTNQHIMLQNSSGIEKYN
PAFAH1B2 FP inh = inhibitors of human PAFAH1B2; P68402; recombinant PAFAH1B2, FP-rhodamine activity probe, fluorescence polarization; inhibition, % at 3.39 µM; actives 1.2% (n = 340,000); AID 492953;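 active = inhibition above the mean of all tested compounds plus 3 SD, cut at about 24% in these data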;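 note: 0% = enzyme with DMSO and 100% = wells lacking PAFAH1B2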
PP5 primary = blocks human protein phosphatase 5 activity; purified PP5c, OMFP substrate fluorescence; inhibition, % at 6.7 µM; actives 0.18% (n = 320,000); AID 1987;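 active = inhibition above the campaign's mean inhibition across all tested compounds plus 3 SD, cut at about 9.5% in these data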;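 note: 0% = DMSO only and 100% = 100 µM cantharidin control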
PAFAH1B3 inh = PAFAH1B3 (human) inhibition | Q15102 | actives 0.28% (n = 340,000) | recombinant PAFAH1B3, FP-rhodamine probe, fluorescence polarization | AID 492972 | inhibition, % at 3.39 µM;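 active = inhibition above the screen-wide average of all tested compounds plus 3 SD, cut at about 25% in these data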;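 note: 0% = enzyme with DMSO only and 100% = wells lacking PAFAH1B3 protein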
Target sequence (Q15102 whole entry, looked up): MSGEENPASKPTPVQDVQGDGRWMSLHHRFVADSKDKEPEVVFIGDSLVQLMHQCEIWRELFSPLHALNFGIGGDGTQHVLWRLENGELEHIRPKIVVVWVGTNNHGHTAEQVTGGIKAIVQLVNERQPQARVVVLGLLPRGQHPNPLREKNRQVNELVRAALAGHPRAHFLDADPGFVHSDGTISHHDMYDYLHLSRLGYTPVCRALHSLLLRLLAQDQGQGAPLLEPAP
PAFAH2 FP inh = PAFAH2 (human) inhibition. Q99487. recombinant PAFAH2, FP-rhodamine activity probe, fluorescence polarization. inhibition, % at 3.39 µM. actives 0.99% (n = 340,000);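 active = inhibition above the mean over all tested compounds plus 3 SD, cut at about 30% in these data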;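 note: inhibitors block probe labeling of enzyme so polarization drops; 0% = enzyme with DMSO and 100% = wells lacking PAFAH2 protein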
CTSL1 counter = cathepsin L1 inhibition, PFM18AAP counter-screen; inhibition, % at 5.96 µM; actives 0.49% (n = 300,000); recombinant F. hepatica cathepsin L1, Z-Leu-Arg-MCA fluorescence;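 active = inhibition above the mean of all tested compounds plus 3 SD, set per screening campaign, cut at about 17% in these data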;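 note: 0% = plate median of test compound wells and 100% = 1 µM Z-Phe-Ala-diazomethylketone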
* marks the source's active call; other numbers are inactive results; x = no result shown. A selection: hits, their analogues and other compounds. The true share with any hit is near 3%.

SMILES | pPAFAH FP inh | PAFAH1B2 FP inh | PP5 primary | PAFAH1B3 inh | PAFAH2 FP inh | CTSL1 counter
O=C(COC(=O)c1cccc(Cl)c1Cl)NCc1cccs1 | 33* | 3 | 3 | 8 | 33* | x
CCCCc1ccc(Nc2nc(CCC)cc(=O)[nH]2)cc1 | 29* | 1 | 8 | 2 | 0 | 7
CCN1C(=O)C(O)(CC(=O)/C=C/C=C/c2ccccc2)c2ccccc21 (configuration not stated) | 1 | 4 | -8 | 7 | -1 | 22*
Cc1cc(C)c(-n2c(C)cc(/C=C3/NC(=O)NC3=O)c2C)c(C)c1 | 27* | x | 4 | x | x | 2
CCCCCCSc1ccc(-c2nc3ccc(C)cn3c2NCc2ccccc2)cc1OC | 26* | 3 | 3 | 15 | 6 | -2
Cc1cc(C)n(C(C)CC(=O)Nc2ccc3c(c2)OCO3)n1 (configuration not stated) | 4 | 3 | 1 | 1 | -4 | -2
Cc1ccc(N2C(=O)CC(Sc3nc4ccccc4o3)C2=O)cc1Cl (configuration not stated) | -3 | 30* | 3 | 3 | -3 | -3
O=C(COC(=O)CSc1ccc([N+](=O)[O-])cc1)NCc1cccs1 | 13 | 9 | -1 | 3 | -5 | 18*
COc1ccc(-c2nnc(SCC(=O)NC(=O)Cc3ccccc3)n2C)cc1 | 3 | 6 | 0 | -3 | -6 | x
COC(=O)Cc1cc(=O)[nH]c(Nc2nc3ccccc3o2)n1 | 28* | 3 | -2 | 11 | 19 | 3
COc1ccc(/C(N)=N/OC(=O)CSc2ccc(C)cc2)cc1OC | 5 | 64* | 5 | 1 | 5 | -3
COc1ccccc1NS(=O)(=O)c1cc(-c2cc(C)no2)ccc1OC | 1 | 4 | 1 | 15 | 7 | -6
CCOC(=O)C(C)N1C(=O)S/C(=C\c2ccc(-c3ccccc3C(=O)O)o2)C1=O (configuration not stated) | 28* | -6 | 0 | 0 | 5 | 9
COC(=O)c1cccc(S(=O)(=O)N2CCC(C)CC2)c1 | 8 | 26* | 3 | -5 | -3 | -4
NC(=O)/C(N=Nc1ccccc1)=N/Nc1ccccc1 | 5 | 0 | 2 | -1 | 5 | 2
Cc1cccc(N2CCN(C(=O)c3ccc4nc(-c5ccco5)c(-c5ccco5)nc4c3)CC2C)c1 (configuration not stated) | 26* | 2 | 7 | 6 | 1 | 3
Cc1cc(Br)ccc1NC(=O)CN(C)C(=O)C1=COCCO1 | 2 | 3 | x | 4 | 4 | x
CC(C)(C)CN1CCC(Oc2cccc(C(=O)N3CCNC(=O)C3(C)C)c2)CC1 | 0 | 2 | 3 | 8 | 6 | 19*
Cc1cc(C)c(C(=O)COC(=O)c2ccc(NC(=O)CC#N)cc2)cc1C | 25* | -13 | 1 | -9 | -23 | 9
CCc1nnc(NC(=O)CN2CCCC(C)C2)s1 (configuration not stated) | 5 | 4 | 1 | 6 | -2 | -1
COC(=O)C1C2CC(=O)C(C2)C1C(=O)OC (configuration not stated) | x | 2 | x | 7 | -5 | x
COC(=O)c1ccc(COC(=O)CNC(=O)c2ccc(C)s2)cc1 | 3 | 1 | 1 | 1 | 8 | x
O=C(CNC(=O)c1cccc(F)c1)OCc1cc(=O)n2cc(Br)ccc2n1 | 8 | -1 | -4 | 4 | 0 | 17*
CC1CCCC(NC(=O)COC(=O)c2ccc(S(=O)(=O)N3CCOCC3)cc2)C1C (configuration not stated) | 4 | 1 | 3 | 4 | -4 | -3
CCOC(=O)c1ccccc1NC(=O)COC(=O)CC1CCCCC1 | 2 | -1 | 0 | 2 | 1 | 3
SMILES | pPAFAH FP inh | PAFAH1B2 FP inh | PP5 primary | PAFAH1B3 inh | PAFAH2 FP inh | CTSL1 counter
CCN(C(=O)CSc1cc(C)c2ccc(OC)cc2n1)C1CCS(=O)(=O)C1 (configuration not stated) | -7 | 1 | 0 | 4 | -1 | -3
CCn1c(C)c(C(C)=O)c(NCc2ccccc2)nc1=S | 26* | 15 | -1 | 3 | 4 | 0
CCCNC(=O)c1onc(CSc2ccc(Cl)cc2)c1C(=O)NC(C)C | 4 | 6 | 2 | 1 | -4 | -2
O=C(COC(=O)C12CC3CC(CC(Cl)(C3)C1)C2)N1CCCCC1 | -8 | 29* | x | 13 | 2 | x
CCCCn1c(N)c(N(CC(C)C)C(=O)c2ccc(S(=O)(=O)N3CCC(C)CC3)cc2)c(=O)[nH]c1=O | 32* | 1 | 1 | 2 | -1 | 0
Cc1onc(-c2ccccc2Cl)c1C(=O)Oc1cc(N)n(S(=O)(=O)c2ccc(F)cc2)n1 | 6 | 36* | 2 | 11 | 4 | 2
O=[N+]([O-])c1ccccc1Nc1cccc(F)c1 | x | 4 | x | 7 | 2 | x
COc1ccccc1N1CCN(CCCNC(=O)C2CCCN(c3ncnc4c3nc3n4CCCCC3)C2)CC1 (configuration not stated) | 3 | 4 | -3 | 2 | -1 | 0
Cc1ccc(C(C)C)c(OCCNCCc2ccccc2)c1 | 1 | 0 | 1 | 8 | -3 | -1
O=C(COC(=O)c1ccc(S(=O)(=O)NCc2ccco2)cc1)Nc1ncc(Cl)cc1Cl | 25* | 2 | -1 | 2 | 16 | -8
Cc1cccc(NC(=O)CN2C(=O)S/C(=C\c3ccc(O)c([N+](=O)[O-])c3)C2=O)c1 | 29* | 7 | 3 | 26* | 27 | 7
O=C(Nc1ccc2c(c1)OCO2)c1cc(-c2ccc(O)cc2)on1 | -4 | 4 | -1 | 2 | -5 | 5
COc1ccc(C(O)(CCN2CCOCC2)c2ccccc2)cc1 (configuration not stated) | 3 | 0 | 0 | 5 | -4 | 1
CCOC(=O)C1(CCOc2ccccc2)CCN(Cc2ccc(O)c(OCC)c2)CC1 | 8 | -5 | -1 | 2 | 1 | 2
Cc1ccc(C(=O)N2CCN(Cc3ccccc3)CC2)o1 | 3 | 3 | -3 | 5 | -5 | -1
Cc1cccc(NS(=O)(=O)c2ccc(C(=O)N3CC(C)OC(C)C3)cc2)c1C (configuration not stated) | 29* | 3 | 4 | 9 | 4 | 6
CNC(=O)COc1ccc(S(=O)(=O)Nc2ccc(C)cc2)cc1 | 22 | 5 | -2 | 9 | -4 | -2
Cc1ccc(SCCC(=O)NCC2CCCO2)cc1 (configuration not stated) | 4 | 15 | 1 | 6 | -1 | 6
N#Cc1c(-c2ccccc2)nc(SCC(=O)Nc2ccccc2F)[nH]c1=O | -4 | 4 | 1 | 11 | -7 | 0

Bioassay records from PubChem.
